Measured values from PubChem BioAssay AID687001 (Broad Institute, 2013).
Results with a measured potency or affinity are listed apart. A number with no mark means an inactive call.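 Rule for the calls: active = signal-lowering compounds whose fitted half-maximal concentration is at or below twice the top tested dose in every run; inconclusive = runs disagree, flat 30 to 70% inhibition, or poor curve fit; inactive = the rest.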

Target: Protein S100-A4 (Homo sapiens) (UniProt P26447)
Experiment: S100A4-myosin IIA binding inhibitor potency, dose response, biochemical, fluorescence polarization, cherry-picked hits (AID 687001);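 note: 0% = DMSO neutral control wells and -100% = TFP positive control wells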
Details: FP, S100A4/TAMRA-myosin IIA peptide binding; series mostly up to 11 µM; activity change, negative = inhibition: at the top concentration

Chain of Protein S100-A4 (Homo sapiens) (P26447 whole entry, looked up): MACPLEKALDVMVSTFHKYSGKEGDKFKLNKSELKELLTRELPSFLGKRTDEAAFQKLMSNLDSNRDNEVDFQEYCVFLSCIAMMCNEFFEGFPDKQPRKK

Row | Compound | activity change, negative = inhibition
1 | CNC[C@@H]1OCCCC[C@H](C)Oc2ccc(NS(C)(=O)=O)cc2C(=O)N([C@@H](C)CO)C[C@@H]1C | 3.23%
2 | CC(=O)Cc1cc2cc([N+](=O)[O-])ccc2oc1=O | -1.55%
3 | Cc1cc(C)c(NC(=O)CNC(=O)COC(=O)/C=C/c2cccs2)c(C)c1 | -28.4% [at 5.6 µM]
4 | Cc1[nH]c2ccccc2c1CC(=O)Nc1ccc(Nc2cccnc2)c(Br)c1 | 19.9%
5 | O=C(CSc1ccc([N+](=O)[O-])cn1)Nc1ccc2c(c1)OCO2 | -0.303%
6 | Cc1ccc(S(=O)(=O)NCc2ccccc2)cc1C(=O)NCC1CCCO1 (centres undefined) | -6.65%
7 | COc1ccc(-c2coc(CCC(=O)N3CCN(c4cc(C)ccc4C)CC3)n2)cc1 | 10.4%
8 | CC=Cc1ccc2n(c1=O)C[C@@H]1[C@@H](CO)[C@H](C(=O)NCc3ccc4c(c3)OCO4)[C@H]2N1C(C)=O (mixture of isomers) | -3.41%
9 | O=C(c1cnccn1)N1CC(=O)N2[C@H](CO)[C@@H](c3ccc(-c4ccc(F)cc4)cc3)[C@H]2C1 | 1.46%
10 | Cc1ccc(S(=O)(=O)NCC[C@@H]2CC[C@H](NC(=O)Nc3cccc(F)c3)[C@@H](CO)O2)cc1 | 0.251%
11 | O=C(CSc1nnc(NC(=O)C2CC2)s1)NCc1ccccc1Cl | -2.66%
12 | COc1ccc(NC(=O)N(C)C[C@H]2Oc3ccc(N(C)C)cc3C(=O)N([C@@H](C)CO)C[C@@H]2C)cc1 | -4.59%
13 | CC(NC(=O)Nc1ccc(F)cc1)c1ccc2c(c1)OCO2 (centres undefined) | -3.23%
14 | CC[C@]12c3[nH]c4ccc(Cl)cc4c3CCN1C(=O)[C@@H](CC(=O)NCCCn1ccnc1)C[C@@H]2C(=O)N1CCN(C(=O)c2ccco2)CC1 | 1.58%
